Compounds with a hit are over-represented: about 7.6% of the library has one in this group of screens.
Cy5 interf NS3h: counter-screen for HCV NS3 helicase inhibitors: fluorescence interference | actives 6% (n = 16,000) | fluorescence interference ratio at 100 µM | Cy5-dT15 DNA with NS3h; actives lie on both sides; signal over control mean, under 1 quenches;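 active = compound fluorescence over control fluorescence at most 0.8, a quencher, or at least a set upper limit, an enhancer; inactive = ratio between 0.8 and the set upper limit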
NS3h inh CB: hepatitis C NS3 helicase inhibition, primary screen. actives 1.6% (n = 16,000). inhibition, % at 100 µM. NS3h Cy5-dT15 DNA binding, fluorescence polarization;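 active = inhibition above the average over every tested compound plus 3 SD, cut at about 40% in these data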
The depositor's hits bear a star.

SMILES | Cy5 interf NS3h | NS3h inh CB
CN1CCN(C(=O)c2cnn3c2NC(c2ccc(Br)cc2)CC3C(F)(F)F)CC1 (stereo unspecified) | 1 | 2
O=C(Nc1ccc(F)cc1)/C(=C\c1cccs1)NC(=O)c1ccccc1 | 1 | 2
Cc1ccc(NC(=O)C(=O)NCCN2CCN(S(C)(=O)=O)CC2)cc1 | 0.96 | 9
Cc1ccc(N(Cc2ccc(C(=O)NC(C)(C)C)cc2)S(C)(=O)=O)cc1C | 0.94 | 10
Cc1ccc(C(O)C#CC(O)(c2ccccc2)c2ccccc2)o1 (stereo unspecified) | 0.93 | 14
CCOc1ccc(NC(=O)CN(c2cc(OC)ccc2OC)S(C)(=O)=O)cc1 | 1 | 2
CC(=O)Nc1ccc(Oc2ccccc2)cc1 | 0.83 | 10
COc1ccc(OC)c(N(CC(=O)NC(C)C)S(C)(=O)=O)c1 | 1 | -5
COc1cc(C2C3C(=O)N(Cc4ccccc4)C(=O)C3ON2c2ccccc2)ccc1O (stereo unspecified) | 1.1 | 5
O=C(c1nn2c(c1Cl)NC(c1cccs1)CC2C(F)(F)F)N1CCOCC1 (stereo unspecified) | 0.67* | 1
Cc1nc2ccccc2n1S(=O)(=O)c1cccc(Cl)c1Cl | 0.98 | 8
C=CCCCC(=O)Nc1ccc(Cl)cc1Cl | 0.97 | 10
O=C1NC(=S)N(c2ccc(Br)cc2)C(=O)/C1=C/c1ccc(O)c(Cl)c1 | 0.94 | 27
COC(=O)c1cc(NC(=O)c2ccc(OCc3ccccc3)cc2)cc(C(=O)OC)c1 | 0.95 | -4
COc1ccc(Br)cc1/C=C1/SC(=S)N(Cc2ccccc2)C1=O | 0.69* | 1
COc1ccc(C2C(=C(O)c3ccc(Cl)cc3)C(=O)C(=O)N2CCCC(=O)O)cc1 (stereo unspecified) | 0.15* | -44
COc1cc(/C=C2/SC(=S)N(Cc3ccccc3)C2=O)ccc1OC(=O)c1cccs1 | 1 | 2
O=C1NC(=Nc2ccc(Br)cc2)S/C1=C\c1ccc(O)cc1 | 1 | -4
CCOc1c(C)cc2[nH]c(=S)[nH]c2c1C | 1 | 16
CCOC(=O)c1ccc(NC(=O)C2CN(S(=O)(=O)c3ccccc3)CCN2S(=O)(=O)c2ccccc2)cc1 (stereo unspecified) | 1 | 4
Cc1cc(Br)cc(C)c1NC(=O)c1c(F)cccc1F | 0.98 | 5
O=C(/C=C\c1ccccc1)Nc1ccc2c3c(cccc13)CC2 | 0.73* | 23
O=C(NCCCO)C(=O)NCc1ccc(Cl)cc1 | 1.1 | 1
Cc1ccccc1/C=N\N=C1\NC(=O)C(Cc2cccc([N+](=O)[O-])c2)S1 (stereo unspecified) | 1.3* | 15
O=C(Nc1nccs1)c1cccc(NC(=O)c2cccs2)c1 | 0.71* | 32
SMILES | Cy5 interf NS3h | NS3h inh CB
CC1CCCC(C)N1C(=O)c1nn2c(c1Cl)NC(c1cccs1)CC2C(F)(F)F (stereo unspecified) | 0.99 | 9
CS(=O)(=O)N1CCN(Cc2ccc(Cl)cc2)CC1 | 1.1 | -14
O=C(O)CCN1C(=O)/C(=C/c2ccc(Cl)c([N+](=O)[O-])c2)SC1=S | 0.7* | 22
Cc1[nH]c2ccccc2c1/C=N\Nc1ccc([N+](=O)[O-])cc1 | 0.97 | 31
COc1cc(C2NC(=O)NC(C)=C2C(=O)Nc2ccc(C)cc2)ccc1O (stereo unspecified) | 0.97 | 0
CCN(CC)c1ccc(/C=C2\C(=O)NC(=O)N(c3cccc(C)c3)C2=O)c(OC)c1 | 1.3* | 13
O=C(Nc1cccc(I)c1)c1cc2ccccc2oc1=O | 0.96 | 8
COC(=O)c1cc(NC(=O)c2cccc(OCc3ccccc3)c2)cc(C(=O)OC)c1 | 1.2* | 3
Cc1ccc(NC(=O)CN(c2cc(Cl)cc(Cl)c2)S(C)(=O)=O)cc1 | 0.99 | 7
COc1cc(OC)c(/C=C2\C(=O)NC(=O)N(c3cccc(C)c3)C2=O)cc1Br | 1 | -1
CCOC(=O)COc1ccc(/C=C2\C(=O)NN(c3ccc(Cl)c(Cl)c3)C2=O)cc1OC | 0.8* | 18
CCOc1ccc(-c2cc(C)n3nc(C(=O)Nc4cc(OC)c(Cl)cc4OC)cc3n2)cc1 | 1.1 | -9
CCOC(=O)CCCN1C(=O)/C(=C\c2cccs2)SC1=S | 1 | 8
Cc1sc(NC(=O)c2ccc(F)cc2)c(C(=O)O)c1C | 0.7* | 14
O=C(NC(=S)Nc1cccc(NC(=O)c2ccccc2Cl)c1)c1ccco1 | 0.87 | 44*
O=C1NC(=Nc2cccnc2)S/C1=C\c1cccc(F)c1 | 0.8* | -26
COc1ccccc1CN1CCN(S(C)(=O)=O)CC1 | 0.77* | 5
C1CCc2sc3c(c2CC1)c1nnnn1c1nnnn31 | 1 | 2
CCOC(=O)c1c(NC(=O)c2cc3n(n2)C(C(F)(F)F)CC(c2ccco2)N3)sc(C)c1C (stereo unspecified) | 0.75* | 6
CC1=NN(c2ccc(C)c(Cl)c2)C(=O)C1 | 0.72* | -9
O=C(COc1ccc2c(c1)oc(=O)c1ccccc12)c1ccccc1 | 1.4* | -72
